Screening data deposited in PubChem by Johns Hopkins Ion Channel Center.
A selection: hits, their analogues and other compounds. The true share with any hit is near 2.4%.
TMEM16A inh = mouse TMEM16A channel inhibition, primary screen | Q8BHY3 | HEK293 TMEM16A/YFP iodide influx fluorescence, ionomycin | normalized B-score (activity score, 25-100; higher = stronger inhibition) at 10 µM | actives 1.2% (n = 310,000);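 active = ratio plate-corrected score three or more library SD toward inhibition, starting fluorescence score within five deviations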;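 also: score derived from kinetic fluorescence span divided by baseline fluorescence per well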
CHT PAM = allosteric activators of human choline transporter CHT; Q9GZV3; CHT-expressing cells, membrane potential dye, choline EC20; active compounds read high; LV-AA mutant CHT in HEK293 cells; B-score at 10 µM; actives 0.49% (n = 310,000);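 active = initial fluorescence not abnormally high and integrated response B-score, plate-corrected, over 3 SD above library mean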
Target sequence (Q9GZV3 whole entry, looked up): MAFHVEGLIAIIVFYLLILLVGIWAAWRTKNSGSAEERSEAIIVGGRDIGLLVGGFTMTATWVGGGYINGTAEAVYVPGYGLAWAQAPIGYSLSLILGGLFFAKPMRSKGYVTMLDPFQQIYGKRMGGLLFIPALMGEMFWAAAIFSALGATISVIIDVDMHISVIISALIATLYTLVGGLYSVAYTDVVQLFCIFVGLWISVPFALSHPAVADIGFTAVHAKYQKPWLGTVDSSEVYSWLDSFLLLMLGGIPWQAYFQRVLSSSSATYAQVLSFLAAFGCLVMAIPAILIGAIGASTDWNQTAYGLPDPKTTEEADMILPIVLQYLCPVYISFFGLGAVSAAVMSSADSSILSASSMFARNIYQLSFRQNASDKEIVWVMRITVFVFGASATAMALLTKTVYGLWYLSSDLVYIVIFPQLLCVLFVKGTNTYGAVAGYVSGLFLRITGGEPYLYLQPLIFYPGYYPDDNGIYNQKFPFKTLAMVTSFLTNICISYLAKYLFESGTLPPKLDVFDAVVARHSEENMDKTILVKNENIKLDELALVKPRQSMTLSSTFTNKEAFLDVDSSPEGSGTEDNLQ
CHT inh = inhibitors of human choline transporter CHT; B-score at 10 µM; actives 0.86% (n = 310,000); CHT-expressing cells, membrane potential dye, choline response; active compounds read low; Q9GZV3;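 active = B-score over 3 SD under the library average, and starting fluorescence ratio not unusually high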;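 also: choline stimulus applied at its EC90 after an EC20 pre-addition; B-score computed on integrated fluorescence ratio after choline addition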
ANO1 activ = activates or potentiates the mouse TMEM16A chloride channel | AID 623877 | HEK293 TMEM16A/YFP-H148Q/I152L, iodide quench fluorescence; active compounds read low | Q8BHY3 | B-score at 10 µM | actives 0.3% (n = 340,000);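 active = fluorescence-ratio B-score plate-corrected deviation score at least 3 library SD below zero, with starting fluorescence score within 5 deviations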;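 also: channel opened by trigger with iodide after compound preincubation; score built on the fluorescence ratio of max minus min over baseline; more negative score means more quench and so TMEM16A activation or potentiation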
CHT inh conf = human CHT inhibition, confirmatory screen; shares compounds with CHT inh; CHT-expressing cells, choline membrane potential dye; LV-to-AA substituted CHT, HEK293 cells; CHT activity remaining % of control (active compounds read low), % at 10 µM; actives 70% (n = 2,400);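 active = choline transporter activity left, mean of duplicates at 10 µM, below buffer-only control mean minus 3 SD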;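 also: depolarization triggered by choline at its EC90 following an EC20 pre-addition; 0% = hemicholinium-3 full block and 100% = buffer-only control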
HEK293 CHT ctr = activity in parental HEK293 cells lacking CHT; shares compounds with CHT inh; membrane potential dye, choline response; active = decrease or increase beyond buffer ±3SD; membrane potential ratio readout (active if shifted either direction beyond buffer ±3SD; no single direction) at 10 µM; actives 4% (n = 2,400); AID 493222;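 also: parental cells lack the transporter so any hit is non-specific; ratio is peak minus trough fluorescence over baseline after EC90 choline challenge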
* marks the source's active call; other numbers are inactive results.

`O=C(CN1C(=O)c2ccccc2C1=O)Nc1ccc(Cl)cn1` gave TMEM16A inh inactive, CHT PAM inactive, CHT inh -5.1*, ANO1 activ inactive, CHT inh conf inactive and HEK293 CHT ctr inactive.
Screening COc1ccc([C@@H]2[C@H]3C(=O)N(c4cccc(C(F)(F)F)c4)C(=O)[C@H]3ON2C)cc1 returned TMEM16A inh inactive, CHT PAM inactive, CHT inh inactive and ANO1 activ inactive.
`Cn1c(=NCC(O)COc2ccccc2)sc2ccccc21` (stereo not given) gave TMEM16A inh inactive, CHT PAM inactive, CHT inh -19*, ANO1 activ inactive, CHT inh conf 8.9%* and HEK293 CHT ctr inactive.
For CC(C)c1cc(C(=O)NNC(=S)NC2CCCCC2)cs1 the results were TMEM16A inh inactive, CHT PAM inactive, CHT inh -5.6*, ANO1 activ inactive, CHT inh conf 66%* and HEK293 CHT ctr inactive.
For O=C(Nc1ccc(C(=O)O)cc1)Nc1ccc([N+](=O)[O-])cc1 the results were TMEM16A inh inactive, CHT PAM inactive, CHT inh inactive and ANO1 activ inactive.
COc1ccccc1Nc1nnc(SCC2CCCCO2)s1 (stereo not given) was read as TMEM16A inh inactive, CHT PAM inactive, CHT inh -6.3*, ANO1 activ inactive, CHT inh conf 57%* and HEK293 CHT ctr inactive.
For CCOC(=O)c1ccc2c(c1)[nH]c(=S)n2CC the results were TMEM16A inh inactive, CHT PAM inactive, CHT inh -5.1*, ANO1 activ inactive, CHT inh conf 56%* and HEK293 CHT ctr inactive.
Screening Cc1ccc(S(=O)(=O)Oc2ccccc2/C=C2\SC(=O)NC2=O)cc1 returned TMEM16A inh inactive, CHT PAM inactive, CHT inh -5.6*, ANO1 activ inactive, CHT inh conf 49%* and HEK293 CHT ctr inactive.
CC(C)(Oc1ccc(Cl)cc1)C(=O)NCCN1C(=O)S/C(=C/c2cccnc2)C1=O was read as TMEM16A inh inactive, CHT PAM inactive, CHT inh inactive and ANO1 activ inactive.
`O=C(NCC(c1ccco1)N1CCCCC1)c1cccc(NS(=O)(=O)c2ccc(Br)cc2)c1` (stereo not given) gave TMEM16A inh inactive, CHT PAM inactive, CHT inh -11*, ANO1 activ inactive, CHT inh conf 37%* and HEK293 CHT ctr inactive.
For O=CC1=C(c2ccccc2)Oc2ccccc2O1 the results were TMEM16A inh inactive, CHT PAM inactive, CHT inh inactive, ANO1 activ inactive, CHT inh conf inactive and HEK293 CHT ctr inactive.
For Cc1cccn2cc(-c3ccccc3)nc12 the results were TMEM16A inh inactive, CHT PAM inactive, CHT inh inactive and ANO1 activ inactive.
`COc1ccccc1NC(=O)CSc1nnc(COc2ccc(Cl)cc2)n1Cc1ccco1` gave TMEM16A inh inactive, CHT PAM inactive, CHT inh inactive and ANO1 activ inactive.
For COc1ccc(CCN(C)C(=O)c2ccc(COc3ccccc3)o2)cc1OC the results were TMEM16A inh inactive, CHT PAM inactive, CHT inh -6.9*, ANO1 activ inactive, CHT inh conf 55%* and HEK293 CHT ctr inactive.
Screening COC(=O)c1ccccc1NC(=O)CN1CCc2ccccc2C1 returned TMEM16A inh inactive, CHT PAM inactive, CHT inh inactive and ANO1 activ inactive.
For CCn1c(=O)c2c(nc3n2CCCN3CCc2ccc(OC)c(OC)c2)n(C)c1=O the results were TMEM16A inh inactive, CHT PAM inactive, CHT inh inactive and ANO1 activ inactive.
CC(=O)/C(=N/Nc1ccccc1)Sc1nnc(C(O)c2ccccc2)n1-c1ccccc1 (stereo not given) was read as TMEM16A inh inactive, CHT PAM inactive, CHT inh -5*, ANO1 activ inactive, CHT inh conf inactive and HEK293 CHT ctr inactive.
`Cn1ccnc1SCC(=O)NC1CCCC1` gave TMEM16A inh inactive, CHT PAM inactive, CHT inh inactive and ANO1 activ inactive.
O=C(Nc1cccc(C(F)(F)F)c1)C1CCN(S(=O)(=O)c2cccnc2)CC1 was read as TMEM16A inh inactive, CHT PAM inactive, CHT inh -5.4*, ANO1 activ inactive, CHT inh conf 55%* and HEK293 CHT ctr inactive.
Screening CCOC(=O)c1c2ccccc2[n+]([O-])n1[C@@H](C)C(N)=O returned TMEM16A inh inactive, CHT PAM inactive, CHT inh inactive and ANO1 activ inactive.
Screening CC(=O)c1cccc(OCC(=O)c2cc(C)n(-c3cc(C)on3)c2C)c1 returned TMEM16A inh inactive, CHT PAM inactive, CHT inh -5*, ANO1 activ inactive, CHT inh conf 63%* and HEK293 CHT ctr inactive.
O=C(O)CSc1cc(C(=O)c2ccccc2O)cn2c(=O)c3c(-c4ccccc4)csc3nc12 was read as TMEM16A inh inactive, CHT PAM inactive, CHT inh -7*, ANO1 activ inactive, CHT inh conf 30%* and HEK293 CHT ctr inactive.
`O=C(CCCSc1nc2ccccc2[nH]1)N1CCN(c2ccccc2)CC1` gave TMEM16A inh inactive, CHT PAM inactive, CHT inh -5*, ANO1 activ inactive, CHT inh conf 58%* and HEK293 CHT ctr inactive.
Screening COC(=O)c1ccccc1Sc1ncnc2onc(C)c12 returned TMEM16A inh inactive, CHT PAM inactive, CHT inh inactive and ANO1 activ inactive.
Screening CN(CCC#N)C(=O)COC(=O)[C@H](Cc1ccccc1)N1C(=O)c2ccccc2C1=O returned TMEM16A inh inactive, CHT PAM inactive, CHT inh inactive and ANO1 activ inactive.
For CCN(CC(=O)NCc1cccs1)S(=O)(=O)c1ccc(C(C)C)cc1 the results were TMEM16A inh inactive, CHT PAM inactive, CHT inh -5*, ANO1 activ inactive, CHT inh conf 60%* and HEK293 CHT ctr inactive.
For COCCN(Cc1ccccc1)C(=O)c1ccc(C(=O)c2ccccc2)cc1 the results were ANO1 activ inactive.
`CC1(C)Cc2c(sc3ncn(N)c(=N)c23)CO1` gave TMEM16A inh inactive, CHT PAM inactive, CHT inh inactive and ANO1 activ inactive.
